From PubChem BioAssay
Active and inactive are the calls of the source. Unless noted, how the calls were made is not given here.

Legend:
[1] = anti-His antibody binders, primary screen, artefact control for SMM control protein annotation, biochemical, small-molecule microarray, 635 nm fluorescence (AID 1128); details: anti-His Alexa647 antibody binding, higher = more signal;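 further: score merges feature fluorescence with signal-to-noise for each printed compound spot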
[2] = system: Human papillomavirus type 1a E7 protein (residues 1-88); test: HPV1a E7 small-molecule binders, primary screen, biochemical, small-molecule microarray, residues 1-88, 635 nm (AID 1129); details: small-molecule microarray binding, fluorescence 635 nm; higher = more signal
[3] = target: Focal adhesion kinase 1 (Homo sapiens) (UniProt Q05397); test: small-molecule microarray binders of FAK, primary screen, biochemical, 635/667 nm fluorescence, BSA, DTT (AID 1130); details: PTK2 binding, 635 nm fluorescence, higher = more signal;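 further: composite of spot emission at 667 nm and signal to noise over triplicate slides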
Sequence of Focal adhesion kinase 1 (Homo sapiens) (Q05397 whole entry, looked up): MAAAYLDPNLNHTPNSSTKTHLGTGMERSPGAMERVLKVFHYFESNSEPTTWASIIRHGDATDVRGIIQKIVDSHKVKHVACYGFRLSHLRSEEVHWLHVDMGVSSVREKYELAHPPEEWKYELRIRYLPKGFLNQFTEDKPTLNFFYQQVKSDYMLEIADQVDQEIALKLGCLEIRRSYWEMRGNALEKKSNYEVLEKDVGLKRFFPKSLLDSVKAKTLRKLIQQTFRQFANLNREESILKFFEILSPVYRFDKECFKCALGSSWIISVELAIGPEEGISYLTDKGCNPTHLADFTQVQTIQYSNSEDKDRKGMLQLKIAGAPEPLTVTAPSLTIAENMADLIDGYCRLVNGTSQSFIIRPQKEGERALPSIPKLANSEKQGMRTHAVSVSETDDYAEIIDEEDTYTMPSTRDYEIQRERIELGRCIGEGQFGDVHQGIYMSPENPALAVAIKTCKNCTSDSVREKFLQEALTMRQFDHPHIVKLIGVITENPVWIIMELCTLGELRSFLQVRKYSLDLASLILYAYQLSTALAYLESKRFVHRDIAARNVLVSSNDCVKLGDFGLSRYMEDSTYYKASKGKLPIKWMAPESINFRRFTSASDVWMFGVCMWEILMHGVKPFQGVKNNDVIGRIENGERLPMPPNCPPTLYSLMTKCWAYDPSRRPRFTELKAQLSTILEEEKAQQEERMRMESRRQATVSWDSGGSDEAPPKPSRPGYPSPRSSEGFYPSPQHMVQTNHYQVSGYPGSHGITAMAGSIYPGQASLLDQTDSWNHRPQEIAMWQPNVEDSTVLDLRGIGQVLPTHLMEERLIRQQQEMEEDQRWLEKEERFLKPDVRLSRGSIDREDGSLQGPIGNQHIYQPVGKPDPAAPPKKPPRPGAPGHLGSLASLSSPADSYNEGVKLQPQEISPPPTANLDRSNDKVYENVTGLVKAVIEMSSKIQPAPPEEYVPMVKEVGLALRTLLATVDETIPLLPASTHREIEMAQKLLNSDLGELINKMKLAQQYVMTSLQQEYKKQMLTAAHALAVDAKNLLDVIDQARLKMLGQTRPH

[4] = system: Fibrinogen (Alexa647-labelled); test: fibrinogen binders on compound microarrays, profiling panel, artefact control for SMM control-protein annotation, biochemical, small-molecule microarray, 635/667 nm fluorescence (AID 1131); details: fibrinogen-A647 binding fluorescence, higher = more signal;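 further: z-score merges 667 nm fluorescence with per-spot signal-to-noise over triplicate slides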
[5] = target: Follistatin (Homo sapiens) (UniProt P19883); test: follistatin binders on small-molecule microarrays, primary screen, biochemical, small-molecule microarray, 635/667 nm fluorescence (AID 1132); details: FST binding, 635 nm fluorescence, higher = more signal
Sequence of Follistatin (Homo sapiens) (P19883 whole entry, looked up): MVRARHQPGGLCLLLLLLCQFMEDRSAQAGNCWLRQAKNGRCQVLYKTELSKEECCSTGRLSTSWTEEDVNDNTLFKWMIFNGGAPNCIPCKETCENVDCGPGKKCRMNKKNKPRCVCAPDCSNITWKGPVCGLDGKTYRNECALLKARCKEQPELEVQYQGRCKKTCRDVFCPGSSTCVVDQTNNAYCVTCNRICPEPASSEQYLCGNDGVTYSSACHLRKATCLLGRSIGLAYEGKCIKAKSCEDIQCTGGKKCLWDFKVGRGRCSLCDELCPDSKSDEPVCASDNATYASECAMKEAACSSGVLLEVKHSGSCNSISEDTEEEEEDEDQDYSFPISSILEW

[6] = target: Fibroblast growth factor 2 (Homo sapiens) (UniProt P09038); test: FGF2 binders on small-molecule microarrays, primary screen, biochemical, small-molecule microarray, 635/667 nm fluorescence (AID 1133); details: small-molecule microarray binding, FGF2, fluorescence 635/667; higher = more signal
Sequence of Fibroblast growth factor 2 (Homo sapiens) (P09038 whole entry, looked up): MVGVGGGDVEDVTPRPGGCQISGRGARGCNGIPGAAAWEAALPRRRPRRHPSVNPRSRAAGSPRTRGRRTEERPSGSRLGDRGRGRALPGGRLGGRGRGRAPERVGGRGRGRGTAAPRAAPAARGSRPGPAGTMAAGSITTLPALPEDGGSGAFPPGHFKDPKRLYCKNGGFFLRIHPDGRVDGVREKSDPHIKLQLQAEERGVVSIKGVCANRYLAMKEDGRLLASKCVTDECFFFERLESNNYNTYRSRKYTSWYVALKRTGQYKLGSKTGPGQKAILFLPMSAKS

[7] = mitochondrial membrane potential change in A549 cells, profiling panel, cell-based, JC-1 fluorescence, basal, 24 h, 100 nL (AID 1138); details: higher = more signal;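 further: A549 lung adenocarcinoma cells under basal conditions with no added stimulus; test concentration not given here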
Lefty1 = Lefty1 binders on small-molecule microarrays, primary screen, biochemical, small-molecule microarray, 635/667 nm fluorescence (AID 1139); details: small-molecule microarray binding, fluorescence 635/667; higher = more signal
[8] = system: wheat germ agglutinin (Triticum aestivum), Alexa647-labelled; test: wheat germ agglutinin binders on compound microarrays, profiling panel, artefact control for SMM control-protein annotation, biochemical, small-molecule microarray, 635/667 nm fluorescence (AID 1140); details: WGA-A647 binding, 635 nm fluorescence, higher = more signal;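 further: score merges 667 nm feature emission with signal to noise over triplicate slides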
[9] = target: Luciferin 4-monooxygenase (Photinus pyralis) (UniProt P08659); test: firefly luciferase enzyme inhibitors, primary screen, biochemical, luminescence, purified enzyme, 2006 set (AID 1141); details: SteadyGlo luminescence, 30 min, higher = more signal, called active from +8 up or from −8 down;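 further: cell-free assay with purified firefly luciferase at 100 ng per well in PBS; test concentration not given here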
Sequence of Luciferin 4-monooxygenase (Photinus pyralis) (P08659 whole entry, looked up): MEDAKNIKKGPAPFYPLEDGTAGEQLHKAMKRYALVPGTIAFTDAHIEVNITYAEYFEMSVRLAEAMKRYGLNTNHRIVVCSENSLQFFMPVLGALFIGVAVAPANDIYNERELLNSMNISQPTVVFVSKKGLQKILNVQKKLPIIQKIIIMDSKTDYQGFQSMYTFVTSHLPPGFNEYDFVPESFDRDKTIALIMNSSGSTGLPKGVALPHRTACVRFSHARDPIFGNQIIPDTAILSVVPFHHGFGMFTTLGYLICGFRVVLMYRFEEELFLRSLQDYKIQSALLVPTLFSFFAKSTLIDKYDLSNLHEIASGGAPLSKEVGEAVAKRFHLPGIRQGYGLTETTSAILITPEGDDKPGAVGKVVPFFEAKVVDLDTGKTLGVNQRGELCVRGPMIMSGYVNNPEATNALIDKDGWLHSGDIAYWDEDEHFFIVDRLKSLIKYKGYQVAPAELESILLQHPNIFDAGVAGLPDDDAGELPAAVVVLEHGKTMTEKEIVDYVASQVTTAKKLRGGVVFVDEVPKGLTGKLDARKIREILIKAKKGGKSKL

[10] = system: Wnt5a (protein binding on small-molecule microarray); test: Wnt5a binders on small-molecule microarray, primary screen, biophysical, 635/667 nm fluorescence (AID 1142); details: 635 nm fluorescence, higher = more signal;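 further: fluorescence read at 667 nm with signal to noise per printed feature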
[11] = cell viability in Huh7 cells, primary screen, cytotoxicity control for HCV replication inhibitor project, CellTiter-Glo luminescence, basal, 48 h (AID 1143); details: Huh7 HCV replicon, higher = more signal, called active from +8 up or from −8 down;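 further: Huh7 hepatoma cells carrying a hepatitis C replication reporter with no stimulus; test concentration not given here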
[12] = P. aeruginosa biofilm formation inhibitors, primary screen, PAO1 strain, BacTiter-Glo luminescence, LB-PBS (AID 1144); details: 12 h, higher = more signal
[13] = CREB reporter modulators without forskolin, primary screen, cell-based, PC12, CRE-LacZ reporter, unstimulated (AID 1145); details: no forskolin, luminescence, 4.5 h, higher = more signal, called active from +8 up or from −8 down
[14] = CREB reporter modulators under forskolin, primary screen, cell-based, PC12, CRE-LacZ reporter, forskolin-stimulated (AID 1146); details: luminescence, 4.5 h, higher = more signal, called active from +8 up or from −8 down;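 further: PC12 cells with 6xCRE LacZ reporter stimulated by forskolin 10 µM; beta-galactosidase reporter signal reflecting CREB driven transcription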
[15] = target: Streptavidin (Streptomyces avidinii) (UniProt P22629); test: streptavidin binders on small-molecule microarray, primary screen, artefact control for SMM compound annotation, biophysical, 635/667 nm fluorescence (AID 1147); details: streptavidin binding, higher = more signal;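 further: signal reflects streptavidin binding to arrayed compounds as a control protein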
Sequence of Streptavidin (Streptomyces avidinii) (P22629 whole entry, looked up): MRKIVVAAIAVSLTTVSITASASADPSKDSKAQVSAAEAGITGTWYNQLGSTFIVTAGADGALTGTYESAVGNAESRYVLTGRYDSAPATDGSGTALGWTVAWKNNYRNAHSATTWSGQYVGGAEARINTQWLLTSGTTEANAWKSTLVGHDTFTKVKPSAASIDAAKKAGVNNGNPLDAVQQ

[16] = small-molecule binders of probe aInhba, primary screen, biochemical, small-molecule microarray, 635/667 nm fluorescence (AID 1148); details: higher = more signal;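 further: score merges 667nm spot fluorescence with signal-to-noise for antibody binding to printed compounds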
Torsin-1A (Homo sapiens) [17] = target: Torsin-1A (Homo sapiens) (UniProt O14656); test: torsin A binders from cell lysate, primary screen, small-molecule microarray, wild-type, 635/667 nm (AID 1149); details: COS7 hTOR1A-WT lysate, 635 nm fluorescence, higher = more signal
Sequence of Torsin-1A (Homo sapiens) (O14656 whole entry, looked up): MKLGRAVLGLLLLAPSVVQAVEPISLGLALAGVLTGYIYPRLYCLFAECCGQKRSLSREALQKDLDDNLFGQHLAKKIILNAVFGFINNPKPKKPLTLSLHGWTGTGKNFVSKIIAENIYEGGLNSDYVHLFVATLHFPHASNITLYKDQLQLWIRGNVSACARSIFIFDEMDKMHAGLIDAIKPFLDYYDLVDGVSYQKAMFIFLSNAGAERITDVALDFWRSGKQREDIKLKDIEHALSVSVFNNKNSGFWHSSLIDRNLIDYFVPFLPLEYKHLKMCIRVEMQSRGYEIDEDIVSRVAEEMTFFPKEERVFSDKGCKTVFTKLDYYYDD

Torsin-1A (Homo sapiens) [18] = target: Torsin-1A (Homo sapiens) (UniProt O14656); test: small-molecule binders of mutant TOR1A in lysate, primary screen, cell lysate, small-molecule microarray, COS7 lysate, 635/667 nm fluorescence (AID 1150); details: COS7 hTOR1A mutant lysate, 635 nm fluorescence, higher = more signal;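 further: score pools 667 nm emission and signal to noise measuring lysate protein binding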
[19] = system: Sonic hedgehog protein (Shh); test: small-molecule binders of Shh protein, primary screen, biochemical, small-molecule microarray, 635/667 nm fluorescence (AID 1151); details: small-molecule microarray binding, 635 nm fluorescence; higher = more signal;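 further: Shh protein binding to compounds spotted on small-molecule microarray slides; score combines spot fluorescence intensity with signal-to-noise across triplicate slides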

| SMILES | composite z-score [1] | composite z-score [2] | composite z-score [3] | composite z-score [4] | composite z-score [5] | composite z-score [6] | z-score [7] | composite z-score (Lefty1) | composite z-score [8] | z-score [9] | composite z-score [10] | z-score [11] | z-score [12] | z-score [13] | z-score [14] | composite z-score [15] | composite z-score [16] | composite z-score (Torsin-1A (Homo sapiens) [17]) | composite z-score (Torsin-1A (Homo sapiens) [18]) | composite z-score [19] |
| --- | --- | --- | --- | --- | --- | --- | --- | --- | --- | --- | --- | --- | --- | --- | --- | --- | --- | --- | --- | --- |
| COC(=O)[C@@]1(Cc2ccccc2)[C@H]2c3cc(C(=O)N(C)C)n(CCSC(=N)N)c3C[C@H]2CN1C(=O)c1ccccc1 | 0.367 | 0.336 | 0.117 | 0.869 | -0.239 | 0.277 | 0.378 | -0.318 | 0.164 | 1.13 (inactive) | -0.042 | 0.0619 (inactive) | -0.367 (inactive) | 0.583 (inactive) | 0.53 (inactive) | -0.405 | 0.0444 | -0.524 | -0.209 | -0.564 |
| COC(=O)[C@H](Cc1ccccc1)N1CC2=CCCC=C[C@@H]2[C@H]1[C@H](O)Cc1ccccc1 | -0.305 | 0.431 | -0.384 | 0.515 | 0.87 | 0.122 | 0.18 | 0.273 | 0.261 | -0.62 (inactive) | -0.0279 | -1.02 (inactive) | 1.09 (inactive) | 2.4 (inactive) | 1.07 (inactive) | 0.916 | -0.0332 | -0.214 | -0.371 | 0.848 |
| Cc1ccc(S[C@]2(C(=O)NCCCN(C)C)CC(=O)N(C3Cc4ccccc4C3)[C@@H]2c2ccc(CO)cc2I)cc1 | 0.0192 | 0.132 | -0.0489 | 0.493 | 0.135 | -0.813 | -0.522 | -0.515 | 0.0805 | -0.222 (inactive) | -0.283 | -1.5 (inactive) | 0.505 (inactive) | 0.155 (inactive) | 2.5 (inactive) | 0.372 | -0.182 | -1.5 | -1.04 | -0.348 |
| CC(C)N1C(=O)c2ccccc2[C@@H](C(=O)NCC(F)(F)F)[C@@H]1c1ccc(CO)cc1 | -0.0668 | 0.0715 | 0.284 | -0.537 | 0.527 | 0.0683 | 1.41 | -0.232 | -0.348 | -0.189 (inactive) | -0.167 | 0.837 (inactive) | 1.03 (inactive) | 0.145 (inactive) | 0.557 (inactive) | -0.268 | -0.152 | -0.0705 | -1.02 | 0.119 |
| C=C(COC)C(=O)CC[C@H](OC(=O)c1cccnc1)c1ccc(OCCO)cc1 | -0.108 | 0.355 | -0.172 | 0.637 | 1.07 | 0.893 | -0.747 | 1.63 | 0.73 | -2.23 (inactive) | 0.965 | -2.1 (inactive) | 0.385 (inactive) | 1.54 (inactive) | 0.755 (inactive) | 0.257 | 0.103 | 0.613 | 1.43 | 2.4 |
| CC(C)C(CO)N1C(=O)[C@@H]2C3C(=O)OCCC/C=C\[C@H]3OC23C=CCN(Cc2ccccc2)C(=O)[C@@H]13 (stereo not given in full) | -1.18 | -0.359 | -0.0926 | -2.51 | -0.908 | -0.591 | 1.21 | -0.524 | -1.2 | -0.59 (inactive) | 0.0204 | -0.294 (inactive) | 2.31 (inactive) | 0.601 (inactive) | 0.312 (inactive) | -1.14 | 0.0212 | 0.662 | 0.825 | 0.855 |
| O=C1O[C@H](Cc2ccccc2)[C@@H]2[C@H]3C=CCCC=C3CN2[C@H]1Cc1ccc(O)cc1 | 1.38 | -1.36 | 0.203 | -2.73 | 0.16 | -0.579 | -0.653 | 0.262 | 0.778 | -0.992 (inactive) | -0.311 | -0.0514 (inactive) | -0.818 (inactive) | -0.0546 (inactive) | 1.11 (inactive) | -0.0955 | 0.214 | -0.2 | -0.632 | -0.282 |
| C=C(CCCC)/C(=C/C[C@H](OC(=O)c1ccncc1)c1ccc(OCCO)cc1)c1cnc2ccccc2c1 | 2.06 | 1.23 | 0.525 | 0.892 | 1.28 | 1.02 | 2.39 | 1.27 | 1.36 | -1.83 (inactive) | 0.766 | -1.17 (inactive) | 0.15 (inactive) | 10.9 (active) | -0.574 (inactive) | 1.83 | -0.0221 | 1.03 | 0.667 | 1.4 |
| COc1ccccc1CN1C(=O)c2ccccc2[C@](Cc2ccccc2I)(C(=O)NCC(C)C)[C@@H]1c1ccc(CO)cc1 | -0.718 | 0.654 | -0.299 | 0.378 | 1.05 | 0.133 | 2.54 | -0.803 | 0.0043 | -1.22 (inactive) | 0.0108 | -2.13 (inactive) | 0.584 (inactive) | 0.0279 (inactive) | -0.542 (inactive) | -0.738 | 0.126 | -0.0986 | -0.61 | 0.034 |
| [N-]=[N+]=NCc1ccccc1[C@@H]1OC(c2ccc(OCCCO)cc2)=N[C@]1(Cc1ccccc1N=[N+]=[N-])C(=O)NCC(O)CO (stereo not given in full) | 2.76 | 1.2 | 0.955 | 0.911 | 1.05 | 1.26 | 0.637 | -0.459 | 1.22 | -2.1 (inactive) | 0.88 | -1.49 (inactive) | 0.12 (inactive) | 0.47 (inactive) | -0.806 (inactive) | 1.74 | 0.791 | 0.553 | 1.65 | -0.771 |
